This is part of a sample that, as a whole, favours compounds with a hit. Of some 83,000 tested, about 20% had one in any assay.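 In brief: 96-well plates, 48 h treatment, single concentration, percent growth endpoint.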 Unmarked numbers belong to inactive results. Calls of active or inactive are those of the source. Rule for the calls: active = growth percent below 10; inactive = the rest.
tested on: U251 CNS; experiment: NCI-60 one-dose screen, 48 h (100 = growth as untreated, 0 = no growth, -100 = all killed); details: 10 µM unless noted

Q: `CN1CCN(Cc2ccc(NC(=O)c3cncc(C#Cc4cnc5ccc(N6CCN(C)CC6)nn45)c3)cc2C(F)(F)F)CC1` was tested. Which growth did it give?
A: Its growth is -96.7% (active).

Q: How did the growth turn out when `O=C(O)c1cn(C2CC2)c2cc(N3CCN(C(=O)CN4C(=O)CSC4=O)CC3)c(F)cc2c1=O` was run?
A: The growth was 115%.

Q: For `NC/C(=C/F)COc1ccc2nc(NCc3cccnc3)oc2c1`, which growth is on record?
A: The growth was 105%.

Q: For `C=C(C)[C@@H]1CC[C@]2(C(=O)NCCCCCN(CCC#N)CCC#N)CC[C@]3(C)[C@H](CC[C@@H]4[C@@]5(C)CCC(=O)C(C)(C)[C@@H]5CC[C@]43C)[C@@H]12`, which growth is on record?
A: The growth was 115%.

Q: How did the growth turn out when `CCCCNNC(=O)c1ccc(-c2cccc(F)c2F)cc1` was run?
A: The growth was 36%.

Q: `C#Cc1ccc(C(=O)NCc2ccc(/C=C/C(=O)c3nccn3C)cc2)cc1` was tested. Which growth did it give?
A: Its growth is 17.3%.

Q: With `COc1ccc(/C(N)=N/C(N)=N/c2nc3ccccc3s2)cc1` as the compound, how does the growth read?
A: The growth was 68%.

Q: `O=C(CN1CCN(c2cc(=O)[nH]c3ccc(F)cc23)CC1)Nc1ccc(Cl)cc1` was tested. Which growth did it give?
A: Its growth is 42.6%.

Q: With `Cc1ccc(-n2cc(/C=C/C(=O)c3ccc(O)cc3)c(-c3ccc(S(C)(=O)=O)cc3)n2)cc1` as the compound, how does the growth read?
A: Its growth is 72.3%.

Q: `O=S(=O)(NCCCNc1nccc(-c2[nH]c(-c3ccccc3)nc2-c2ccc(Cl)c(O)c2)n1)c1cccc(F)c1` was tested. Which growth did it give?
A: The growth was 64.4%.

Q: How did the growth turn out when `Cc1cc(-c2ccc(Cl)cc2)n(Cc2nnc(SCC(=O)Nc3ccc(S(N)(=O)=O)cc3)n2C2CCCCC2)n1` was run?
A: Its growth is 101%.

Q: How did the growth turn out when `Oc1cccc2ccc(-c3nnc(SCc4ccc(O)c5ncccc45)n3-c3ccccc3)nc12` was run?
A: Its growth is 8.21% (active).

Q: `Cc1ccc(-c2nn(-c3ccccc3)cc2/C=C/C(=O)c2ccc(NC(=O)CCCCCCC(=O)NO)cc2)cc1` was tested. Which growth did it give?
A: Its growth is 79.2%.

Q: How did the growth turn out when `CC(C)(C)c1ccc(C(=O)Nc2sc3c(c2C(N)=O)CCC(O)C3)cc1` (stereo not drawn) was run?
A: The growth was 54%.

Q: How did the growth turn out when `O=C(Nc1ccc2c(ccn2Cc2ccccn2)c1)c1ccnnc1` was run?
A: Its growth is 108%.

Q: Which growth does the source give for `CC(C)(C)c1ccc(C(=O)Nc2sc3c(c2C(N)=O)CC/C(=N\O)C3)cc1` here?
A: The growth was 17.9%.

Q: With `NC(N)=Nc1ccc(Oc2cccc(Nc3ccc(Cl)cc3)c2)cn1` as the compound, how does the growth read?
A: Its growth is -71.2% (active).

Q: How did the growth turn out when `CCc1cccc(NC(=O)CNc2cc(S(=O)(=O)N(C)C)cc(C)c2C)c1` was run?
A: The growth was 104%.

Q: `COc1ccc(N2C(=O)c3cc(Cl)ccc3NC2SCc2ccccc2)cc1` (stereo not drawn) was tested. Which growth did it give?
A: Its growth is 99.4%.

Q: For `O=C(CN1CCN(c2cc(=O)n(-c3ccccc3)c3ccccc23)CC1)Nc1nc(-c2ccc(Cl)cc2)cs1`, which growth is on record?
A: Its growth is 63.8%.

Q: How did the growth turn out when `COc1ccc(C2c3sc4c(C)cccc4c3Oc3nc(CC(=O)Nc4ccccc4)[nH]c(=O)c32)cc1` (stereo not drawn) was run?
A: Its growth is 106%.

Q: With `O=C(/C=C/c1ccc(F)cc1)c1ccc(O)cc1` as the compound, how does the growth read?
A: Its growth is 66.7%.

Q: For `Cn1ccnc1C(=O)/C=C/c1ccc(NC(=O)c2c(F)c(F)c(F)c(F)c2F)cc1`, which growth is on record?
A: Its growth is 99%.

Q: How did the growth turn out when `Nc1cc(-c2c[nH]c3ccc(Br)cc23)nc2cc(-c3c[nH]c4ccc(Br)cc34)nn12` was run?
A: Its growth is -47.8% (active).

Q: For `C#CCC#CCN1CCC[C@H]1C(=O)NCC(=O)OC`, which growth is on record?
A: Its growth is 103%.

Q: Which growth does the source give for `COc1cc(/C=C/C(=O)c2ccc(NC(=O)CSc3nnc(-c4ccc(-c5nc6ccc(Cl)cc6[nH]5)cc4)o3)cc2)cc(OC)c1OC` here?
A: Its growth is 88.5%.

Q: With `Oc1cccc2ccc(-c3nnc(SCc4ccc(O)c5ncccc45)o3)nc12` as the compound, how does the growth read?
A: The growth was 13.3%.

Q: Which growth does the source give for `NS(=O)(=O)c1ccc(Nc2nc(SCc3ccccc3)nc3ccccc23)cc1` here?
A: The growth was 60.1%.

Q: For `O=C1[C@@H]2Cc3c([nH]c4ccccc34)[C@H](c3c(Cl)cccc3Cl)N2C(=O)CN1C1CCN(CC2CCCCC2)CC1`, which growth is on record?
A: Its growth is 42.8%.

Q: For `NS(=O)(=O)c1ccc(Nc2nc(N/N=C/c3c[nH]c4ccccc34)nc(Nc3ccccc3)n2)cc1`, which growth is on record?
A: Its growth is 28.1%.

Q: How did the growth turn out when `N#Cc1c(-c2cccs2)cc(-c2cnccn2)nc1SCC(=O)Nc1ccc(Br)cc1` was run?
A: The growth was 83%.

Q: How did the growth turn out when `COc1ccc(Cn2cc3c(c2-c2cc(OC)c(OC)c(OC)c2)CCc2c(CN4CCOCC4)noc2-3)cc1` was run?
A: The growth was 27.9%.

Q: `C=CCn1c(SCC(=O)Nc2ccc(C(=O)/C=C/c3ccc(C)cc3)cc2)nnc1-c1c[nH]c2ccccc12` was tested. Which growth did it give?
A: The growth was 92.2%.

Q: For `COc1ccccc1C(=O)Nc1cccc2c1C(=O)C(=O)C=C2`, which growth is on record?
A: The growth was 107%.

Q: For `COc1cc(-c2nn(C(C)(C)C)cc2-c2ccnc(NCCCNS(=O)(=O)c3ccc(Cl)cc3)n2)ccc1Cl`, which growth is on record?
A: Its growth is 77.3%.

Q: How did the growth turn out when `CCc1cccc2c3c(sc12)C(c1ccc(Cl)cc1)C(C#N)=C(/N=C/c1ccc(Cl)cc1)O3` (stereo not drawn) was run?
A: The growth was 20.5%.

Q: With `C=C(C=O)[C@@H]1CC[C@]2(COC(C)=O)CC[C@]3(C)C(CC[C@@H]4[C@@]5(C)CC[C@H](OC(C)=O)C(C)(C)[C@@H]5CC[C@]43C)[C@@H]12` (stereo partly drawn) as the compound, how does the growth read?
A: The growth was -50.7% (active).

Q: Which growth does the source give for `COc1ccccc1N1CCN(C2=CC(=O)C(C)=C(C)C2=O)CC1` here?
A: Its growth is 98.1%.

Source: PubChem BioAssay (NCI)
